# Columns and labels:
# Assay in all cases: thermal shift delta Tm vs DMSO control; higher = stronger stabilization (binding)
# Settings in all cases: 12.5 µM; protein concentration 2 µM
# LOC_OS01G01410-cb001 = system: LOC_OS01G01410-cb001
# In short: (§1)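 Purified, E. coli-expressed rice kinase domain constructs were tested by differential scanning fluorimetry in 96-well plates: 19.5 μl of 2 μM kinase in 100 mM potassium phosphate pH 7.5, 150 mM NaCl, 10% glycerol, 5 × SYPRO Orange, plus compound in DMSO. Fluorescence was read from 25°C to 95°C at 0.05°C/s. Melting temperatures came from Boltzmann fits, and the shift is the triplicate mean relative to protein with DMSO alone.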
# LOC_OS01G02750-cb003 = system: LOC_OS01G02750-cb003
# In short: as §1
# LOC_OS01G10900-cb004 = system: LOC_OS01G10900-cb004
# In short: as §1
# LOC_OS01G13800-cb001 = system: LOC_OS01G13800-cb001
# In short: as §1
# LOC_OS01G14860-cb001 = system: LOC_OS01G14860-cb001
# In short: as §1
# LOC_OS01G21960-cb002 = system: LOC_OS01G21960-cb002
# In short: as §1
# LOC_OS01G39600-cb002 = system: LOC_OS01G39600-cb002
# In short: as §1
# LOC_OS01G48390-cb002 = system: LOC_OS01G48390-cb002
# In short: as §1
# LOC_OS01G51400-cb002 = system: LOC_OS01G51400-cb002
# In short: as §1
# LOC_OS01G52050-cb004 = system: T1, LOC_OS01G52050-cb004
# T1 sequence (whole entry): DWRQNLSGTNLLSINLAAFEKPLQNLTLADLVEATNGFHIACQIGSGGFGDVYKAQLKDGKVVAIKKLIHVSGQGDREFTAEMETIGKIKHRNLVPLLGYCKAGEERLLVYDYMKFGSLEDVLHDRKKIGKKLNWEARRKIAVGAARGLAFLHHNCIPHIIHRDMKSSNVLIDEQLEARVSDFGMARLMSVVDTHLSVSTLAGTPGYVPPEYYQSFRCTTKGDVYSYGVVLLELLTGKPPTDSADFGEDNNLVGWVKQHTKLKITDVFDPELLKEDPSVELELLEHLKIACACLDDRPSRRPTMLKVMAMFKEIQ
# In short: as §1
# LOC_OS01G57100-cb003 = system: LOC_OS01G57100-cb003
# In short: as §1
# LOC_OS01G60330-cb001 = system: LOC_OS01G60330-cb001
# In short: as §1
# LOC_OS01G60700-cb002 = system: LOC_OS01G60700-cb002
# In short: as §1
# LOC_OS01G63280-cb003 = system: LOC_OS01G63280-cb003
# In short: as §1
# LOC_OS01G67340-cb003 = system: LOC_OS01G67340-cb003
# In short: as §1
# LOC_OS01G70970-cb002 = system: LOC_OS01G70970-cb002
# In short: as §1
# LOC_OS02G07810-cb001 = system: LOC_OS02G07810-cb001
# In short: as §1
# LOC_OS02G08530-cb003 = system: LOC_OS02G08530-cb003
# In short: as §1
# LOC_OS02G14120-cb001 = system: LOC_OS02G14120-cb001
# In short: as §1
# LOC_OS02G17970-cb001 = system: LOC_OS02G17970-cb001
# In short: as §1
SMILES,thermal shift delta Tm (LOC_OS01G01410-cb001),thermal shift delta Tm (LOC_OS01G02750-cb003),thermal shift delta Tm (LOC_OS01G10900-cb004),thermal shift delta Tm (LOC_OS01G13800-cb001),thermal shift delta Tm (LOC_OS01G14860-cb001),thermal shift delta Tm (LOC_OS01G21960-cb002),thermal shift delta Tm (LOC_OS01G39600-cb002),thermal shift delta Tm (LOC_OS01G48390-cb002),thermal shift delta Tm (LOC_OS01G51400-cb002),thermal shift delta Tm (LOC_OS01G52050-cb004),thermal shift delta Tm (LOC_OS01G57100-cb003),thermal shift delta Tm (LOC_OS01G60330-cb001),thermal shift delta Tm (LOC_OS01G60700-cb002),thermal shift delta Tm (LOC_OS01G63280-cb003),thermal shift delta Tm (LOC_OS01G67340-cb003),thermal shift delta Tm (LOC_OS01G70970-cb002),thermal shift delta Tm (LOC_OS02G07810-cb001),thermal shift delta Tm (LOC_OS02G08530-cb003),thermal shift delta Tm (LOC_OS02G14120-cb001),thermal shift delta Tm (LOC_OS02G17970-cb001)
O=C1c2ccc(Nc3ccc(F)cc3F)cc2CCc2ccc(OC[C@H](O)CO)cc21 [Skepinone-L],0.24 °C,1.29 °C,1.14 °C,-0.71 °C,0.36 °C,0.57 °C,-1.35 °C,0.21 °C,-0.11 °C,0.04 °C,1.15 °C,1.18 °C,0.79 °C,0.21 °C,0.84 °C,0.42 °C,-0.07 °C,0.85 °C,0.72 °C,0.17 °C
C[C@@H](N)c1ccc(C(=O)Nc2ccnc3[nH]ccc23)cc1,0.24 °C,1.16 °C,0.32 °C,0.63 °C,1.44 °C,1.78 °C,0.74 °C,0.45 °C,0.27 °C,1.35 °C,0.44 °C,1.35 °C,0.79 °C,0.61 °C,0.47 °C,0.39 °C,0.79 °C,0.76 °C,4 °C,1.28 °C
COc1cc(Nc2ncc3c(n2)-c2ccc(Cl)cc2C(c2c(F)cccc2OC)=NC3)ccc1C(=O)O [Alisertib (MLN8237)],0.87 °C,0.27 °C,-0.01 °C,-0.04 °C,0.35 °C,-0.3 °C,3.62 °C,-0.18 °C,-0.33 °C,0.48 °C,0.2 °C,0.56 °C,0.66 °C,0.76 °C,0.39 °C,0.83 °C,0.08 °C,0.3 °C,4.62 °C,0.21 °C
COc1cc2ncnc(Oc3cccc(NC(=O)Nc4cc(C(C)(C)C(F)(F)F)on4)c3)c2cc1OC,0.82 °C,1.07 °C,0.12 °C,0.13 °C,0.91 °C,0.64 °C,0.02 °C,0.73 °C,0.35 °C,0.75 °C,1.91 °C,0.64 °C,0.86 °C,1.66 °C,0.78 °C,0.38 °C,0.77 °C,1.04 °C,1.43 °C,0.45 °C
CO[C@H]1C[C@@H]2CC[C@@H](C)[C@@](O)(O2)C(=O)C(=O)N2CCCC[C@H]2C(=O)O[C@H]([C@H](C)C[C@@H]2CC[C@@H](OC(=O)C(C)(CO)CO)[C@H](OC)C2)CC(=O)[C@H](C)/C=C(\C)[C@@H](O)[C@@H](OC)C(=O)[C@H](C)C[C@H](C)/C=C/C=C/C=C/1C,1 °C,0.76 °C,0.53 °C,0.18 °C,0 °C,0.4 °C,0.18 °C,0.44 °C,0.1 °C,0.73 °C,1.06 °C,1.91 °C,0.66 °C,0.23 °C,-0.48 °C,0.3 °C,0.33 °C,0.57 °C,0.93 °C,0.36 °C
CCCNC(=O)Nc1ccc(Oc2ncnc3cc(OC)c(OC)cc23)cc1Cl,0.04 °C,0.33 °C,-0.21 °C,-0.35 °C,-0.27 °C,0.37 °C,0.76 °C,0.53 °C,-0.13 °C,1.02 °C,0.3 °C,0.97 °C,-0.2 °C,0.14 °C,-0.13 °C,-0.25 °C,0.93 °C,1.15 °C,-0.1 °C,0.04 °C
Cc1ccccc1CN1C2=NCCN2C(=O)C2=C1CCN(Cc1ccccc1)C2 [TIC10 Analogue],0.06 °C,2.43 °C,0.31 °C,-0.07 °C,0.07 °C,0.85 °C,-3.24 °C,0.44 °C,0.5 °C,-0.27 °C,1.53 °C,0.24 °C,1.04 °C,0.12 °C,-0.3 °C,0.36 °C,0.85 °C,1.02 °C,-0.11 °C,0.86 °C
CCn1c(N)c(C(=O)NC)c(=O)c2ccc(C#CC(C)(O)COC)nc21 (stereo not given),0.45 °C,0.44 °C,-0.01 °C,-0.17 °C,0.21 °C,0.3 °C,-1.69 °C,0.18 °C,0.37 °C,0.36 °C,0.95 °C,1.02 °C,1.1 °C,0.41 °C,0.38 °C,1.97 °C,0.99 °C,1.25 °C,1.34 °C,0.48 °C
CCc1nc(-c2cccc(C)c2)c(-c2ccnc(NC(=O)c3ccccc3)c2)s1,0.24 °C,0.26 °C,0.38 °C,-0.71 °C,0.27 °C,-0.03 °C,0.93 °C,0.28 °C,0.2 °C,0.24 °C,0.93 °C,1.03 °C,1.53 °C,0.61 °C,0.22 °C,0.22 °C,0.98 °C,0.24 °C,0.43 °C,0.22 °C
CC(C)S(=O)(=O)c1ccc2nccc(Nc3ccc4scnc4c3)c2c1,0.88 °C,1.53 °C,0.44 °C,0.78 °C,0.59 °C,0.58 °C,0.91 °C,2.39 °C,0.31 °C,3.11 °C,1.27 °C,0.31 °C,0.69 °C,0.17 °C,0.82 °C,0.33 °C,-0.59 °C,1.18 °C,1.58 °C,1.42 °C
CN1CCN(Cc2ccc(NC(=O)Nc3ccc(Oc4ccnc(N)n4)cc3)cc2C(F)(F)F)CC1,0.75 °C,4.82 °C,0.41 °C,0.15 °C,7.67 °C,0.98 °C,0.62 °C,1.03 °C,0.2 °C,1.93 °C,-0.21 °C,0.73 °C,1.34 °C,8.29 °C,0.95 °C,2.3 °C,0.57 °C,2.59 °C,6.74 °C,1 °C
COc1ccc(CC(=O)Nc2nc3c(s2)CCc2ccccc2-3)cc1OC,0.68 °C,1.06 °C,0.85 °C,0.28 °C,0.9 °C,0.69 °C,0.43 °C,1.55 °C,-0.32 °C,2.89 °C,2.6 °C,0.9 °C,0.11 °C,0.2 °C,1.18 °C,0.74 °C,-0.24 °C,0.98 °C,2.82 °C,0.81 °C
